The text below walks through data of PubChem BioAssay AID489028 (Sanford-Burnham Center for Chemical Genomics, 2010).

As usually defined, the inhibition is the drop in the measured response relative to a control, in per cent.

The campaign covered roughly 10,000 compounds. About 5,600 (56%) were called active. No stated cut-off is given here; in the data, active means inhibition above about 40%; inactive means the rest. The set was probably picked from earlier hits. Only a sample is shown.

The target of the assay is Protein Mdm4 (Homo sapiens) + E3 ubiquitin-protein ligase Mdm2 (Homo sapiens) (UniProt O15151+Q00987). Put plainly: inhibition of human Mdm2/MdmX pairing – luminescence, single concentration, confirmation (AID 489028). Particulars: Mdm2-MdmX binding, luminescent assay; at 8 µM; hits give high values.
Chain of Protein Mdm4 (Homo sapiens) + E3 ubiquitin-protein ligase Mdm2 (Homo sapiens) (O15151 whole entry, looked up): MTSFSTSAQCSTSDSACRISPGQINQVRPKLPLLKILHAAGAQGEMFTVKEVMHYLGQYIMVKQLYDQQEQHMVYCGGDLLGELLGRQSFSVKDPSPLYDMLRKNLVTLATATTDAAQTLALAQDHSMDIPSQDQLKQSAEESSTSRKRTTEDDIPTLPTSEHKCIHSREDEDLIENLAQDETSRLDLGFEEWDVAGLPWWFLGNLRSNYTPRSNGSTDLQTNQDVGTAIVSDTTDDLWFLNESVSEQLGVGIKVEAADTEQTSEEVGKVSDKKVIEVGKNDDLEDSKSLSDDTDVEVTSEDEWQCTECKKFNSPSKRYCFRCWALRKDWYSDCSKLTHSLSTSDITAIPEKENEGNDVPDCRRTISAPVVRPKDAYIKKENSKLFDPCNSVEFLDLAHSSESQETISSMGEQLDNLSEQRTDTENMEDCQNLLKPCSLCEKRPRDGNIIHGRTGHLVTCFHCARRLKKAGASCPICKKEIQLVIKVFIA
Chain of Protein Mdm4 (Homo sapiens) + E3 ubiquitin-protein ligase Mdm2 (Homo sapiens) (Q00987 whole entry, looked up): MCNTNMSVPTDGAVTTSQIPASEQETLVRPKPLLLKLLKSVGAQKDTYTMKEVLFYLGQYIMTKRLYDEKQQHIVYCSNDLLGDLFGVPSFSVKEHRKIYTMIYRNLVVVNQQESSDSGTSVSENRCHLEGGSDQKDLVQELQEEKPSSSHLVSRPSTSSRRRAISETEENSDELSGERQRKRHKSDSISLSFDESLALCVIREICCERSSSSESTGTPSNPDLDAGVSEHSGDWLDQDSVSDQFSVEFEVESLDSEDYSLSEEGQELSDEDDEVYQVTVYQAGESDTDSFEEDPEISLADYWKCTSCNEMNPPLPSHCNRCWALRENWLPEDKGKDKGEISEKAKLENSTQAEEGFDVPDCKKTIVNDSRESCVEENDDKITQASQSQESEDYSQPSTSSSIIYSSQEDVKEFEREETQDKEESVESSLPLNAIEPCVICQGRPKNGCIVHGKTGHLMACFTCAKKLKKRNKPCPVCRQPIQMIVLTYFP
Turning to `N#CCC(=O)N/N=C/c1cn(Cc2ccc3ccccc3c2)c2ccccc12`, the inhibition is 23.6% (inactive).
Regarding `COc1cccc(NC(=O)[C@H](Cc2c[nH]c3ccccc23)NC(=O)[C@@H]2Cc3ccccc3CN2)c1`, the inhibition was 76% (active).
Take `Cc1cc(=O)oc2cc(OCC3CC(c4ccccc4Cl)=NO3)ccc12` (configuration not stated): the inhibition was 47.2% (active).
Turning to `c1ccc2c(c1)CSc1sccc1C2=C1CCNCC1`, the inhibition was 72.3% (active).
Under `O=C(NC(=S)Nc1ccc2oc(=O)ccc2c1)c1ccc(-c2cccc(Cl)c2Cl)o1` stands 34.5% (inactive); under `CCCc1nc2c(c(=O)c3ccccc3n2C)c(=O)n1C1CCCCCC1`, 87.2% (active); under `COc1cccc(/C=N/NC(=O)c2[nH]nc3c2CCc2ccccc2-3)c1O`, 83.7% (active).
Under `CC(C)n1cnc2c(Nc3cccc(Cl)c3)nc(N(CCO)CCCO)nc21` stands 60.8% (active); under `CC(C)(C)Nc1nc(-c2ccccn2)nc2ccccc12`, 85.5% (active).
Under `CCOc1ccc(S(=O)(=O)Nc2cccc(C(=O)NCC3(N4CCCCC4)CCCCC3)c2)cc1` stands 78.6% (active); under `CCOC(=O)c1c(-c2ccc(C)cc2)csc1/N=C(\C)C1=C(O)c2ccccc2C1=O`, 28.7% (inactive); under `COc1cccc(-n2c(SCC(=O)NC3CCCCC3)nc3n[nH]c(C)c3c2=N)c1`, 51.4% (active).
With `Cc1ccc(CS(=O)(=O)c2ncc(Cl)c(C(=O)Nc3nnc(C)s3)n2)cc1`, the inhibition was 96.5% (active).
In the case of `CCN1C(=O)/C(=C\N2CCN(c3cccc(Cl)c3)CC2)SC1=S`, the inhibition is 45.1% (active).
For the compound `CC(C)n1cnc2c(NCc3ccccc3)cc(N[C@@H](CO)Cc3ccccc3)cc21`, the inhibition was 32.5% (inactive).
Take `Oc1ccc(N=Nc2nccs2)c(O)c1`: the inhibition was 35% (inactive).
Consider `O=C(Nc1ccc(Cl)cc1)Nc1nnc(/C=C/c2ccccc2)s1`, for which the inhibition is 81.4% (active).
Under `CCCCn1ccnc1C(=O)c1cccc(S(=O)(=O)N2c3ccccc3CC2C)c1` (configuration not stated) stands 9.35% (inactive); under `COc1ccc(Cc2nnc(N/N=C/c3ccccc3O)[nH]c2=O)cc1OC`, 76.2% (active).
Then `O=C(COC(=O)/C=C/c1cn(-c2ccccc2)nc1-c1cccnc1)Nc1ccc(Cl)cc1Cl`, with 18.3% (inactive).
Under `CCCCCCCCn1c2c(c(=N)c3c1CCC3)CCCC2` stands 91.8% (active); under `COc1ccc(Nc2oc(-c3ccccc3Cl)nc2C#N)cc1`, 42.7% (active); under `COc1ccc(C(=O)/C=C/Nc2ccccn2)cc1`, 25.4% (inactive).
Regarding `CC(C)=CC(=O)Nc1nnc(-c2ccc(F)cc2)s1`, the inhibition was -17.9% (inactive).
Under `COC(=O)C1=CN(C)C=C(C(=O)OC)C1c1ccc(Cl)cc1Cl` stands 3.05% (inactive); under `CCNS(=O)(=O)c1ccc(NC(=O)Nc2cccc(C(F)(F)F)c2)cc1`, 42.4% (active).
`CSc1nc(N(C)NC(=O)c2cccc(C)c2)c2ccccc2n1`: the inhibition is 57.7% (active).
On to `CCc1ccc(N(CC)c2ncnc3nc[nH]c23)cc1`, for which the inhibition was 52.4% (active).
Then `CCOc1ccc(C(C)=O)cc1COC(=O)c1cnc(Cl)c(Cl)c1`, with 19% (inactive).
Then `Cc1[nH]c(=O)c(C(=O)/C=C/c2ccccc2)c2c1CCCC2`, with 99.5% (active).
Under `Cn1c(C(=O)NCCCN2CCN(c3cccc(Cl)c3)CC2)cc2c(=O)n(C)c3ccccc3c21` stands 37.8% (inactive); under `COc1ccc(CN(C)C(=O)c2cc(-c3ccc(C)cc3C)nc3ccccc23)c(OC)c1OC`, 60.2% (active); under `CCc1ccc(CNC(=O)C2CCN(c3nnc(C)c4c(C)n(-c5ccc(C)cc5)nc34)CC2)cc1`, 56.7% (active).
`COc1ccccc1N1CCN(C(=O)c2cc(=O)c3cc(C)cc(C)c3o2)CC1`: the inhibition was 66.8% (active).
Then `Clc1cccc(Cl)c1OCCOCCNCc1ccccc1`, with 86% (active); and `COc1ccccc1C1C2=C(COC2=O)Nc2cc3c(cc21)OCO3` (configuration not stated), with 62.8% (active); and `CC(=NCC1CCCO1)c1c(O)[nH]c(=O)[nH]c1=O` (configuration not stated), with 7.4% (inactive).
With `COc1ccccc1-n1nnnc1S(=O)(=O)Cc1ccc(Cl)cc1`, the inhibition is 74.9% (active).
Under `Cc1cccc([C@@H]2[C@@H]3C(=O)N(Cc4ccccc4)C(=O)[C@@H]3[C@]3(C)C(=O)N(c4ccc(Br)cc4)C(=O)N23)c1` stands 24.9% (inactive).
Then `C=CCSc1nsc(NC(=O)Nc2cccc(C(C)=O)c2)n1`, with 66.8% (active).
For `O=C(Nc1nnc(-c2ccccc2)o1)c1cc(-c2cccs2)nc2ccccc12`, the inhibition was 29.7% (inactive).
Then `O=C1NC[C@@H](c2ccccc2)OC(=O)[C@H](Cc2ccc(F)cc2)CC/C=C/C[C@H]1CC(=O)N(CCO)Cc1ccccc1`, with 54.5% (active); and `Cc1c(/C=N\NC(=O)c2cc3ccccc3o2)c2ccccc2n1C`, with 54.4% (active); and `C=CCn1c(SCc2c(C)noc2C)nc2sc3c(c2c1=O)CCC(C)C3` (configuration not stated), with 57.9% (active).
Then `Clc1ccc2c(c1)C1=C(C(c3ccncc3)O2)C(c2ccc(Br)cc2)n2ncnc2N1` (configuration not stated), with 25.8% (inactive); and `CCC(c1nnnn1C1CCCC1)N(Cc1cccs1)Cc1cc2cccc(C)c2[nH]c1=O` (configuration not stated), with 13.8% (inactive); and `CCN1CCN(CCNC(=O)c2ccc(/C=C3/Sc4ccccc4N(Cc4cccc(C)c4)C3=O)cc2)CC1`, with 81.8% (active).
Turning to `COC(=O)CCNc1ccc2c(c1)OCCO2`, the inhibition is 50.1% (active).
With `COc1cccc2sc(N(CCCN(C)C)C(=O)C(c3ccccc3)c3ccccc3)nc12`, the inhibition was 86.2% (active).
Then `O=C(Nc1ccc(-c2csc(Nc3cccc(C(F)(F)F)c3)n2)cc1)c1cccc(C(F)(F)F)c1`, with -10.4% (inactive); and `C=CCn1c(C)cc(C2=NNC(=NCC)SC2)c1C`, with 98.1% (active).
`Cc1ccccc1OCCOc1ccc([N+](=O)[O-])cc1/C=N/n1cnnc1`: the inhibition is 58.2% (active).
Under `CN(C)CCCn1c(=O)n(Cc2ccccc2)c(=O)c2c3c(sc21)CCCCC3` stands 37.5% (inactive); under `O=C(NNc1ccccc1Cl)C(O)(c1cccc(C(F)(F)F)c1)c1cccc(C(F)(F)F)c1`, 36.2% (inactive); under `Cc1cccc(NC(=O)c2nc(S(=O)(=O)Cc3ccccc3)ncc2Cl)c1`, 95.2% (active).
As for `CC[n+]1cc(C)ccc1/C=C/c1ccc(N(C)C)cc1`, the inhibition was 53.6% (active).
Under `CCOc1ccc(-n2c(O)c(/C=N/Nc3nc(C)cc(C)n3)c3ccccc3c2=O)cc1` stands 35.1% (inactive).
Under `CC[C@]1(O)C[C@@H]2CN(CCc3c([nH]c4ccccc34)[C@@](C(=O)OC)(c3cc4c(cc3OC)N(C)[C@H]3[C@@](O)(C(=O)OC)[C@H](OC(C)=O)[C@]5(CC)C=CCN6CC[C@]43[C@@H]65)C2)C1` stands 72.5% (active); under `CCOc1cc(-c2cc(-c3ccc(NC(C)=O)cc3)nc(N)c2C#N)ccc1O`, 31.6% (inactive); under `Oc1ccc(/C=N/Nc2nc(-c3ccccc3F)nc3ccccc23)c(O)c1`, 54.6% (active).
As for `C[C@@H]1C[C@@H]2O[C@H]2/C=C\C=C\C(=O)Cc2c(Cl)c(O)cc(O)c2C(=O)O1`, the inhibition is 54.2% (active).
Then `O=[N+]([O-])c1c(NCCO)cc(Sc2nc3ccccc3s2)c2nonc12`, with 96.7% (active).
On to `COc1cc(/C=N/NC(=O)Nc2ccccc2)ccc1OCCOc1ccccc1C`, for which the inhibition was 72.8% (active).
Then `CCN(CCCNC(=O)c1ccc2c(c1)NC(=O)CN2C)c1cccc(C)c1`, with 20.2% (inactive).
Consider `COc1cc(NC(=O)c2[nH]cnc2C(N)=O)cc(C(=O)Nc2cccc(C(F)(F)F)c2)c1`, for which the inhibition was 63.5% (active).
Turning to `CCOC(=O)c1ccc(NC(=O)c2nc[nH]c2C(=O)N[C@@H](CCCCNC(=O)OC(C)(C)C)C(=O)OC(C)(C)C)cc1`, the inhibition was 19.6% (inactive).
For the compound `Cc1cccc(-c2nc3ccc(C(=O)NCCN4CCN(C)CC4)cc3nc2-c2cccc(C)c2)c1`, the inhibition is 28.6% (inactive).
`CC12CCC(C(=O)N(NC(=O)c3ccccc3O)C1=O)C2(C)C` (configuration not stated): the inhibition was 11.2% (inactive).
Turning to `Oc1c(Br)cccc1/C=N/Nc1c(F)c(F)c(F)c(F)c1F`, the inhibition is 58.2% (active).
As for `Cc1cc(NC(=O)/C=C/C(=O)N(c2ccccc2C)C(C(=O)NC2CCCC2)c2ccc(F)cc2)no1` (configuration not stated), the inhibition is 70% (active).
For `Oc1ccc(Br)cc1/C=N/Nc1ccccn1`, the inhibition is 87.7% (active).
Under `Cc1[nH]c(C)c(S(=O)(=O)N2CCN(c3cccc(C(F)(F)F)c3)CC2)c1C(=O)N1CCCCC1` stands 52.8% (active).
Regarding `O=C1NC(Nc2nc3ccccc3s2)(C(F)(F)F)C(=O)N1C1CCCCC1` (configuration not stated), the inhibition is 62.5% (active).
Then `CCOc1cc2[nH]c(=S)n(Cc3ccc(C(=O)N4CCN(C)CC4)cc3)c(=O)c2cc1OCC`, with -2.8% (inactive).
Under `N/C(=N\OC(=O)c1ccc2c(c1)OCO2)c1ccc(Br)cc1` stands 40.2% (active).
Then `CN1CCN(c2ccccc2NC(=O)COc2ccc(C3CCCCC3)cc2)CC1`, with 20% (inactive); and `CCOc1cc(C(=O)N2CCc3cc(OC)c(OC)cc3C2)ccc1OC(F)F`, with 56.4% (active); and `CSc1nc(N)c(C#N)c(-c2ccccc2Cl)c1C#N`, with 22.9% (inactive).
For the compound `N#Cc1cccc(NC(=O)COC(=O)c2ccccc2C(=O)c2ccc(Cl)c([N+](=O)[O-])c2)c1`, the inhibition is 98.9% (active).
Under `CCOC(=O)C1=C(NC(=S)NC(=O)c2ccccc2)c2ccccc2CC1(C)C` stands 28.8% (inactive); under `Cc1ccsc1C(=O)OCC(=O)c1cc(C)n(CC2CCCO2)c1C` (configuration not stated), 94.5% (active); under `CCOC(=O)/C(=C\c1ccc([N+](=O)[O-])cc1)C(=O)c1cc(C(C)=O)c(Nc2ccccc2)s1`, 99.6% (active).
Under `CCn1c(O)c(N=NC(=O)c2cccc(S(=O)(=O)N3CCCCC3)c2)c2ccccc21` stands 36.7% (inactive); under `O=[N+]([O-])/C=C/c1ccc2c(ccn2Cc2ccccc2)c1`, 52.9% (active).
Then `Cc1oc2c(c1C(=O)N1CCOCC1)C(=O)c1ccccc1C2=O`, with 62.5% (active); and `COc1cccc2sc(NNC(=O)c3nc4ccccc4s3)nc12`, with 45.7% (active).
`CCN(CC)S(=O)(=O)c1ccc(NC(=O)c2cccnc2Cl)c(NC(=O)c2cccnc2Cl)c1`: the inhibition was 95.8% (active).
